KCNQ2 block: rat KCNQ2 potassium channel inhibitors, primary screen, cell-based, CHO-K1, FluxOR thallium flux, B-score. Potassium voltage-gated channel subfamily KQT member 2 (Rattus norvegicus), O88943. 20 min; active compounds read low. B-score at 10 µM. 1.1% of 310,000 active. AID 2156, 2009;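 active = fluorescence ratio B-score at most minus 3 library SDs, with starting brightness B-score within 2 library SDs, cut at about -5.5 in these data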
KCNQ2 enhance: potentiators of rat KCNQ2 potassium channel. Potassium voltage-gated channel subfamily KQT member 2 (Rattus norvegicus), O88943. CHO-K1 KCNQ2, FluxOR thallium flux fluorescence; active compounds read high. B-score at 10 µM. 0.54% of 310,000 active. AID 2239, 2010;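 active = fluorescence ratio B-score at least 3 SD of library B-scores, with initial fluorescence B-score within 3 of them, cut at about 5.3 in these data; same plate scores as AID 2156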;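 also: B-score of peak minus minimum over baseline fluorescence ratio after K+ and Tl+ stimulus; positive B-score means potentiation of KCNQ2 with more thallium influx and brighter signal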
KCNQ2 block conf: rat KCNQ2 potassium channel inhibitors, confirmation, cell-based, thallium flux; KCNQ2-expressing cells, inhibition; active compounds read low; shares compounds with KCNQ2 block; AID 493025, 2011; 57% of 1,000 active; activity change, negative = inhibition, % at 10 µM;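 also: 0% = vehicle wells and values are ratio percent relative to vehicle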
KCNQ1 spec: human KCNQ1 channel inhibition, counter-screen for KCNQ2 inhibitor project, cell-based, FluxOR thallium flux | shares compounds with KCNQ2 block | 15% of 1,000 active | AID 493026, 2011 | activity change, negative = inhibition, % at 10 µM | KCNQ1-expressing cells, FluxOR thallium flux fluorescence; active compounds read low;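 active = activity change at least 3 SD of negative controls below their mean in both duplicate wells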;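 also: CHO cells stably transfected with KCNQ1 and depolarized by potassium stimulus; peak minus minimum fluorescence over baseline after thallium addition; 0% = vehicle negative control and -100% = blank without thallium stimulus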
Target sequence (P51787 whole entry, looked up): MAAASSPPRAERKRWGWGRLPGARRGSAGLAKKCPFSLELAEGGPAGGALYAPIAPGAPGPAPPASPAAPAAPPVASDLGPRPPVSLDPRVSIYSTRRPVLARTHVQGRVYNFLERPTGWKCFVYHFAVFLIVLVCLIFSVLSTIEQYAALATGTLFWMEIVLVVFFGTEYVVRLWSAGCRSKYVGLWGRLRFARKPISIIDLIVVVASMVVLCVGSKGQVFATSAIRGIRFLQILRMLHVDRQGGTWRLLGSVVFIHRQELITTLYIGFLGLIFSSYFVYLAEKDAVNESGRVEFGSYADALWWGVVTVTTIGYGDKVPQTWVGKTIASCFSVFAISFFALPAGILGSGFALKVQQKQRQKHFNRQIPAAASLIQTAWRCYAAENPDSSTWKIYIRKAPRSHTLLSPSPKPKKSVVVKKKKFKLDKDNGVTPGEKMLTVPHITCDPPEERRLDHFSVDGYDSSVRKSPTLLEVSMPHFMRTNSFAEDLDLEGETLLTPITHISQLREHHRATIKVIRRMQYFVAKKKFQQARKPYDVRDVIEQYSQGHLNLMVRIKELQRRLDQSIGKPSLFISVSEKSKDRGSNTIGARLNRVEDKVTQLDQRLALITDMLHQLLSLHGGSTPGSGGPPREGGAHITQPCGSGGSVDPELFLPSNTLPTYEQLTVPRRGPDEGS
CHO parental ctr: thallium flux change in parental CHO cells, counter-screen for KCNQ2 inhibitor project. shares compounds with KCNQ2 block. 14% of 1,000 active. AID 493029, 2011. active compounds read low. activity change, % at 10 µM;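 also: 0% = vehicle negative controls with stimulus buffer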
KCNQ2 inh confirm: rat KCNQ2 channel inhibitors, confirmation, cell-based, automated patch clamp, single concentration. calls only at 10 µM. KCNQ2-expressing cells, automated patch clamp current. 49% of 550 active. shares compounds with KCNQ2 block. AID 588531, 2011
Active calls of the source: *; i = inactive; x = no result given; + = active, no number. An excerpt weighted towards active compounds, which were near 1.6% of everything screened. Unless noted, no rule for the calls is given here.

SMILES | KCNQ2 block | KCNQ2 enhance | KCNQ2 block conf | KCNQ1 spec | CHO parental ctr | others
CCOc1cc(CNCc2cccs2)cc(Br)c1OCC | i | x | x | x | x
COc1ccccc1NC(=O)CCC(=O)OCc1cccc([N+](=O)[O-])c1 | i | x | x | x | x
Cc1ccc(CN=c2c([N+](=O)[O-])nn(-c3cccc(C)c3)n2O)cc1 | -7* | -7 | -19%* | i | i | KCNQ2 inh confirm=i
O=C(Nc1cccc2ccccc12)c1nn(C23CC4CC(CC(C4)C2)C3)cc1[N+](=O)[O-] | -9.1* | -9.1 | -29%* | i | i | KCNQ2 inh confirm=+
O=C(c1cc(Cl)nc2ccccc12)N1CCc2ccccc2C1 | i | x | x | x | x
COc1ccc(NC(=O)Cc2ccccc2)cn1 | i | x | x | x | x
Cc1ccc(N=C2CCCN2Cc2ccccc2)c(C#N)c1 | -9* | -9 | -47%* | -43%* | -34%* | KCNQ2 inh confirm=+
O=C(O)c1cc(Cl)c(Cl)cc1C(=O)N(Cc1ccccc1)Cc1ccccc1 | -7.5* | -7.5 | -30%* | i | i | KCNQ2 inh confirm=+
CCCC[C@@H]1C[C@H]1[C@@H](NC(=O)c1ccco1)c1ccccc1C(F)(F)F | i | x | x | x | x
COc1ccc(/C=C/CN2CCCC(CO)(Cc3cccc(Cl)c3)C2)cc1 (centres undefined) | -6.8* | -6.8 | -23%* | i | i | KCNQ2 inh confirm=i
CC(=O)N/N=c1\sc2ccccc2n1C | i | 0.49 | x | x | x
O=C(O)c1cccc(-n2nnnc2SCc2ccccn2)c1 | i | x | x | x | x
COc1ccc(C(=O)CC(Nc2ccc([N+](=O)[O-])cc2)c2ccc(Cl)cc2)cc1 (centres undefined) | -8.1* | -8.1 | i | i | i
O=C(/C=C/c1c(F)cccc1Cl)NCc1ccc2c(c1)OCO2 | i | 1 | x | x | x
COC(=O)c1ccc(NC(=O)CN2CCN(S(=O)(=O)c3ccc(Br)cc3)CC2)cc1 | i | x | x | x | x
COC(=O)c1ccccc1S(=O)(=O)N1CCCC(c2nc3c(nnn3Cc3ccc(C)cc3)c(=O)[nH]2)C1 (centres undefined) | i | x | x | x | x
CCOC(=O)C1CCN(C(c2cc3c(C)ccc(C)c3[nH]c2=O)c2nnnn2C2CCCCC2)CC1 (centres undefined) | i | x | x | x | x
Cc1ccc(-n2nnnc2-c2ccccc2)cc1 | i | x | x | x | x
CCC1(c2ccccc2)NC(=O)N(CC(=O)Nc2ccc(OC)nc2)C1=O (centres undefined) | i | x | x | x | x
CCOC(=O)c1cnn(-c2ccccc2)c1-n1cccc1C(=O)C(=O)N(CC)CC | i | 0.3 | x | x | x
CCOC(=O)c1c(-c2ccc(OC)cc2)csc1NC(=O)CSc1ccccc1 | i | x | x | x | x
COc1cc(CN(C(=O)c2ccco2)C2CCS(=O)(=O)C2)cc(OC)c1OC (centres undefined) | i | x | x | x | x
CC1CN(S(=O)(=O)c2csc(C(=O)Nc3ccccc3)c2)CC(C)O1 (centres undefined) | i | 0.02 | x | x | x
Cc1ccc(-c2nnc(SCC(=O)Nc3cccc(C(=O)N4CCOCC4)c3)n2C)cc1 | i | 0.52 | x | x | x
CS(=O)(=O)N(Cc1ccco1)CC(O)Cn1c2ccccc2c2ccccc21 (centres undefined) | -8.2* | -8.2 | -26%* | i | i | KCNQ2 inh confirm=+
SMILES | KCNQ2 block | KCNQ2 enhance | KCNQ2 block conf | KCNQ1 spec | CHO parental ctr | others
COc1ccc(S(=O)(=O)N2CCCC(C(=O)N3CCN(C)CC3)C2)cc1Cl (centres undefined) | i | x | x | x | x
CC(CC(=O)Nc1ccccc1)NCCCN1CCCC1=O (centres undefined) | i | 0.07 | x | x | x
COCC(=O)N1CCC(Oc2ccc(C(=O)N3CCCCCC3)cc2)CC1 | i | x | x | x | x
CCOC(=O)C(CSCC(=O)c1ccc(Cl)cc1Cl)NC(=O)OC(C)(C)C (centres undefined) | -7.7* | -7.7 | -28%* | i | i | KCNQ2 inh confirm=+
CC(=O)Nc1sc2c(c1C#N)CCC(C)C2 (centres undefined) | i | 1.8 | x | x | x
Cc1cccc(/C=N/NC(=O)c2ccccc2OCc2cccc(Br)c2)n1 | i | x | x | x | x
Cc1nn(C(C)C(=O)N2CCCCC2)c(=O)c2c1sc1ccccc12 (centres undefined) | -8.9* | -8.9 | -30%* | i | i | KCNQ2 inh confirm=+
CCOC(=O)c1c(-c2cccs2)csc1NC(=O)C(C)(C)C | -7* | -7 | -35%* | -37%* | -34%* | KCNQ2 inh confirm=i
C=CCOc1ccc(/C=C(\C#N)C(=O)Nc2ccccn2)cc1 | i | 1.1 | x | x | x
CSCCC(NC(=O)c1ccccc1Br)C(=O)N1CCC(C)CC1 (centres undefined) | -12* | -12 | -36%* | -39%* | -30%* | KCNQ2 inh confirm=+
COc1cccc(C(=O)N/N=c2\sc3ccccc3n2C)c1 | i | 2.1 | x | x | x
COc1cc(-c2cc(C(=O)Nc3ccc(O)cc3)c3ccccc3n2)cc(OC)c1OC | -7.7* | -7.7 | -30%* | i | i | KCNQ2 inh confirm=+
O=C(/C=C/c1ccc([N+](=O)[O-])cc1)c1cccnc1 | -9.9* | -9.9 | i | i | i
OC(CNCc1ccccc1C(F)(F)F)C(F)(F)F (centres undefined) | i | 0.66 | x | x | x
CN1CCN(S(=O)(=O)c2ccc(Br)s2)CC1 | i | 0.15 | x | x | x
O=CN1CCN(C(=O)CC(c2ccccc2)c2cc(Br)ccc2O)CC1 (centres undefined) | i | 0.56 | x | x | x
Cc1ccc(C(=O)OCN2C(=O)c3ccccc3C2=O)c(O)c1 | i | x | x | x | x
Cc1occc1-c1nnc(SCC(=O)O)n1-c1ccccc1 | i | x | x | x | x
COc1ccc(-c2cc(C(=O)N3CCCCCC3)c3cc(C)ccc3n2)cc1 | -8.5* | -8.5 | -30%* | i | i | KCNQ2 inh confirm=+
Cc1ccc(C(C(=O)NCc2ccc(F)cc2)N(C(=O)c2csnn2)C2CC2)o1 (centres undefined) | -8.7* | -8.7 | -20%* | i | i | KCNQ2 inh confirm=+
COc1ccc(C2C(C(=O)c3cccs3)=C(O)C(=O)N2CCN2CCOCC2)c(OC)c1 (centres undefined) | i | 1.1 | x | x | x
COc1ccc(NC(=O)NNC(=O)COc2ccc([N+](=O)[O-])c(C)c2)cc1OC | i | x | x | x | x
COc1ccccc1NS(=O)(=O)c1ccc(Cl)c(NC(=S)NC(=O)C2CCCC2)c1 | i | x | x | x | x
CO/N=C/c1ccc(Sc2ccc(C)cc2)c([N+](=O)[O-])c1 | i | 0.8 | x | x | x
COc1cc(NC(=O)c2cc3nc(-c4ccccc4)cc(-c4ccccc4)n3n2)cc(OC)c1OC | -7.1* | -7.1 | i | i | i
COc1ccc(OC)c(S(=O)(=O)N2CCN(c3ccccc3)CC2)c1 | i | 0.08 | x | x | x
CC(C)=CCc1c(O)cc(O)c2c(=O)c(O[C@@H]3O[C@@H](C)[C@H](O)[C@@H](O)[C@H]3O)c(-c3ccc(O)cc3)oc12 | -7.1* | -7.1 | -40%* | -36%* | -23%* | KCNQ2 inh confirm=i
Clc1cccc(Cl)c1/C=C/c1nc2ccccc2[nH]1 | -8.7* | -8.7 | -36%* | -42%* | -30%* | KCNQ2 inh confirm=i

High-throughput results deposited in PubChem by Johns Hopkins Ion Channel Center.
